From PubChem BioAssay (NCI)
Compounds without any hit were thinned out: in the full panel of roughly 83,000, 20% have a hit.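 Single-dose data. Exposure time 48 hours. Values below 10 considered active.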 Activity calls are given as the source filed them.

How the values were obtained:
Assay in all cases: NCI-60 one-dose screen, 48 h (100 = growth as untreated, 0 = no growth, -100 = all killed)
Conditions in all cases: 10 µM unless noted
SK-MEL-2 melanoma = system: SK-MEL-2 melanoma
EKVX NSCLC = system: EKVX NSCLC
SN12C renal = system: SN12C renal
UO-31 renal = system: UO-31 renal
TK-10 renal = system: TK-10 renal
ACHN renal = system: ACHN renal
A498 renal = system: A498 renal
CCRF-CEM leukemia = system: CCRF-CEM leukemia
MOLT-4 leukemia = system: MOLT-4 leukemia
SR leukemia = system: SR leukemia
OVCAR-5 ovarian = system: OVCAR-5 ovarian
OVCAR-4 ovarian = system: OVCAR-4 ovarian
SK-OV-3 ovarian = system: SK-OV-3 ovarian
IGROV1 ovarian = system: IGROV1 ovarian
OVCAR-3 ovarian = system: OVCAR-3 ovarian
HS 578T breast = system: HS 578T breast
NCI/ADR-RES ovarian = system: NCI/ADR-RES ovarian
CAKI-1 renal = system: CAKI-1 renal
RPMI-8226 leukemia = system: RPMI-8226 leukemia
OVCAR-8 ovarian = system: OVCAR-8 ovarian

Measured: growth

O=C(N/N=C/[C@H](O)[C@@H](O)[C@@H](O)[C@H](O)CO)c1ccc(NC(=O)c2cccnc2)cc1
inactive: SK-MEL-2 melanoma 109% | EKVX NSCLC 107% | SN12C renal 99.4% | UO-31 renal 92.5% | TK-10 renal 106% | ACHN renal 103% | A498 renal 107% | CCRF-CEM leukemia 103% | MOLT-4 leukemia 114% | SR leukemia 103% | OVCAR-5 ovarian 106% | OVCAR-4 ovarian 102% | SK-OV-3 ovarian 108% | IGROV1 ovarian 110% | OVCAR-3 ovarian 120% | HS 578T breast 108% | NCI/ADR-RES ovarian 106%

c1ccc(-c2nc3sc(-c4ccccc4)cn3n2)cc1
inactive: SK-MEL-2 melanoma 94.7% | SN12C renal 79.5% | UO-31 renal 46.9% | TK-10 renal 127% | ACHN renal 85.5% | CAKI-1 renal 90.8% | A498 renal 86% | CCRF-CEM leukemia 86.8% | MOLT-4 leukemia 88.6% | SR leukemia 90.4% | RPMI-8226 leukemia 85.5% | OVCAR-5 ovarian 122% | OVCAR-4 ovarian 76.1% | SK-OV-3 ovarian 94.2% | IGROV1 ovarian 56.2% | OVCAR-3 ovarian 83.5% | HS 578T breast 90.1% | NCI/ADR-RES ovarian 85.6%

Oc1c(I)cc(I)cc1CNCCCN(Cc1ccccn1)Cc1ccccn1
active: SK-MEL-2 melanoma -30.9% | EKVX NSCLC -85.6% | SN12C renal -50.1% | UO-31 renal -100% | TK-10 renal -78.5% | ACHN renal -100% | A498 renal -98.4% | CCRF-CEM leukemia 3.65% | MOLT-4 leukemia -10.5% | SR leukemia 4.38% | OVCAR-8 ovarian -11.2% | OVCAR-5 ovarian -44.9% | OVCAR-4 ovarian -94.3% | SK-OV-3 ovarian -73% | IGROV1 ovarian -79.5% | OVCAR-3 ovarian -69.9% | HS 578T breast -21.7% | NCI/ADR-RES ovarian -17.1%

CCN(CC)CCCNc1nc2ccccc2c2c(=O)c3cc(Cl)ccc3sc12
inactive: SK-MEL-2 melanoma 108% | EKVX NSCLC 79.1% | SN12C renal 66.9% | UO-31 renal 33.8% | TK-10 renal 68.7% | ACHN renal 47.3% | A498 renal 41.4% | CCRF-CEM leukemia 11.7% | OVCAR-8 ovarian 61.5% | OVCAR-5 ovarian 75.5% | OVCAR-4 ovarian 45.1% | SK-OV-3 ovarian 89.3% | IGROV1 ovarian 50.7% | OVCAR-3 ovarian 40.5% | HS 578T breast 64.3% | NCI/ADR-RES ovarian 74.1%
active: MOLT-4 leukemia 5.32% | SR leukemia -15.7%

N#Cc1c(Nc2cccc(Cl)c2)sc(C(=O)c2cc3cc(Cl)ccc3o2)c1N
active: IGROV1 ovarian -8.05%
inactive: SK-MEL-2 melanoma 71.4% | EKVX NSCLC 158% | SN12C renal 81.3% | UO-31 renal 81% | TK-10 renal 127% | ACHN renal 112% | A498 renal 128% | CCRF-CEM leukemia 52.8% | MOLT-4 leukemia 66.6% | OVCAR-8 ovarian 67.4% | OVCAR-5 ovarian 86.4% | SK-OV-3 ovarian 97.9% | OVCAR-3 ovarian 111% | HS 578T breast 105% | NCI/ADR-RES ovarian 84.3%

CCOC(=O)c1cn2ncnc(Oc3ccc(NC(=O)NCCN4CCOCC4)c(Cl)c3)c2c1C
inactive: SK-MEL-2 melanoma 113% | EKVX NSCLC 96.3% | SN12C renal 95.8% | UO-31 renal 80.8% | TK-10 renal 98% | ACHN renal 99.5% | A498 renal 85.2% | CCRF-CEM leukemia 96.6% | MOLT-4 leukemia 106% | SR leukemia 105% | OVCAR-8 ovarian 101% | OVCAR-5 ovarian 96.4% | SK-OV-3 ovarian 92.2% | IGROV1 ovarian 101% | OVCAR-3 ovarian 105% | HS 578T breast 91.4% | NCI/ADR-RES ovarian 101%

CCN(CC)CCNC(=O)c1cn2ncnc(Oc3ccc(NC(=O)Nc4ccc(Cl)c(C(F)(F)F)c4)cc3)c2c1C
inactive: NCI/ADR-RES ovarian 61%
active: SK-MEL-2 melanoma -51.7% | EKVX NSCLC -47.7% | SN12C renal -92.5% | UO-31 renal -92% | TK-10 renal -66% | ACHN renal -55.2% | A498 renal -6.51% | CCRF-CEM leukemia -8.36% | MOLT-4 leukemia -45% | SR leukemia -56.4% | OVCAR-8 ovarian -42.5% | OVCAR-5 ovarian -62.7% | SK-OV-3 ovarian -85.9% | IGROV1 ovarian -53.1% | OVCAR-3 ovarian -70.9% | HS 578T breast -44.4%

COc1ccc2c(c1)nc(NNC(=O)c1cnccn1)c1cccn12
active: UO-31 renal 4.76% | ACHN renal 7.83% | MOLT-4 leukemia 5.36% | NCI/ADR-RES ovarian 9.97%
inactive: SK-MEL-2 melanoma 64.8% | EKVX NSCLC 22.2% | SN12C renal 35.4% | TK-10 renal 31.1% | A498 renal 49.2% | CCRF-CEM leukemia 11.7% | RPMI-8226 leukemia 23.5% | OVCAR-8 ovarian 24.1% | OVCAR-5 ovarian 42.3% | OVCAR-4 ovarian 17.5% | SK-OV-3 ovarian 26.5% | IGROV1 ovarian 16.3% | OVCAR-3 ovarian 15.3% | HS 578T breast 78.2%

COc1cc2oc(-c3ccc(O)cc3)cc(=O)c2c(O)c1-c1c(OC)cc(O)c2c(=O)cc(-c3ccc(O)cc3)oc12
active: SR leukemia 5.09%
inactive: SK-MEL-2 melanoma 51.9% | EKVX NSCLC 85.5% | SN12C renal 15.8% | UO-31 renal 14.6% | TK-10 renal 75.3% | ACHN renal 49.4% | A498 renal 83.9% | CCRF-CEM leukemia 44.9% | MOLT-4 leukemia 32.6% | OVCAR-8 ovarian 28.1% | OVCAR-5 ovarian 101% | OVCAR-4 ovarian 67.8% | SK-OV-3 ovarian 37.5% | IGROV1 ovarian 16.7% | OVCAR-3 ovarian 29.3% | HS 578T breast 17.5% | NCI/ADR-RES ovarian 79.6%

Cc1cccc2c(=O)c3c(sc12)c(NCc1ccccc1)nc1ccccc13
inactive: SK-MEL-2 melanoma 101% | EKVX NSCLC 89.7% | SN12C renal 93.6% | UO-31 renal 66.5% | TK-10 renal 105% | ACHN renal 90.9% | A498 renal 72.4% | CCRF-CEM leukemia 100% | MOLT-4 leukemia 92.1% | SR leukemia 74.4% | OVCAR-8 ovarian 100% | OVCAR-5 ovarian 75.6% | OVCAR-4 ovarian 87.6% | SK-OV-3 ovarian 88.7% | IGROV1 ovarian 74.3% | OVCAR-3 ovarian 106% | HS 578T breast 98.7% | NCI/ADR-RES ovarian 97.2%
